These results are taken from PubChem BioAssay (Tox21).

Values joined by “and” are separate entries in the source; they are usually repeats but may differ in a detail not shown here. Equal entries are not always repeated. Inconclusive results are not listed. Where a call stands in place of a potency, no number is given. Active and inactive are the calls of the source. The call rests on the fitted dose curve; in most records, active means well fitted activation curve with a large enough effect in the repeat runs; inconclusive means weak or mixed curves; inactive means flat fitted curve, though single readings scatter.
Potency means the concentration at half of the fitted maximal effect.

The assay in a line: A CellTox Green Cytotoxicity Assay to monitor cytotoxicity in HEK293 cells - 40 hour (AID 1224871). Further: nearly all actives have a fitted effect of over 45% in size. Conditions: CellTox Green fluorescence; series mostly up to 76.8 µM. The source says:
National Center for Advancing Translational Sciences [NCATS]
NIH Chemical Genomics Center [NCGC]
U.S. Environmental Protection Agency [EPA]
National Institutes of Environmental Health Sciences [NIEHS]
National Toxicology Program [NTP]
Cell-based models are critical for drug discovery. Determining the natural cytotoxic effects resulting from test compounds is an essential research activity. A CellTox Green Cytotoxicity Assay to monitor cytotoxicity in real time of continues cell culture during 40 hours of the compound treatment was used to screen Tox21 10K library compounds in Hek293 cells. CellTox Green Cytotoxicity Assay is a nonlytic, homogeneous, biofluorescent method to measure cytotoxicity in cell culture after experimental manipulation. The assay system uses a proprietary asymmetric cyanine dye that is excluded from viable cells but preferentially stains the dead cell's DNA. […] Viable cells produce no appreciable increases in fluorescence. Therefore, the fluorescence signal produced by the binding interaction with dead cell DNA is proportional to cytotoxicity.
The mixture of Hek293 cell suspension and reagents were dispensed at 600cells/6 ul/well in 1536-well tissue culture treated black solid bottom plates using a Multidrop dispenser. After the assay plates were incubated at a 37 C/5% CO2 incubator for 5 hours, 23 nL of compounds dissolved in DMSO, positive and negative controls was transferred to the assay plate by a pintool work station. The plates were incubated at 37 C for 40 hours. The fluorescence intensity were measured at 0h, 8h, 16h, 24h, 32h and 40h time points using ViewLux plate reader during compound treatment.
As for `CCC(Br)(CC)C(=O)NC(N)=O`, the Potency entry is “inactive”.
For the compound `O=C(CBr)OCc1ccccc1`, the Potency entry is “inactive”.
The result for `O=C(O)c1ccccc1C(=O)Nc1cccc2ccccc12` reads “inactive”; that for `Cc1cc(=O)[nH]o1`, “inactive”.
As to `CCCN(CCCl)c1c([N+](=O)[O-])cc(C(F)(F)F)cc1[N+](=O)[O-]`, the Potency entry is “inactive”.
In the case of `COc1nn(C(=O)NS(=O)(=O)c2ccccc2OC(F)(F)F)c(=O)n1C`, the Potency was 20 µM (active).
For `CN1[C@@H]2CC[C@H]1CC(OC(=O)c1cc(Cl)cc(Cl)c1)C2` (stereo not given in full), the Potency result was “inactive”.
For the compound `C=CC(=O)OCCCCO`, the Potency result is “inactive”.
Take `CCOc1ccc(C(C)(C)COCc2cccc(Oc3ccccc3)c2)cc1`: the Potency result was “inactive”.
Regarding `CCCCCCCCOC(=O)c1ccc(C(=O)OCCCCCCCC)c(C(=O)OCCCCCCCC)c1`, the Potency result is “inactive”.
Regarding `O=Cc1ccc2c(c1)OCO2`, the Potency entry was “inactive”.
On to `C=C(C#N)CCC#N`, for which the Potency result was “inactive”.
Consider `CCOP(=S)(OCC)SCn1nnc2ccccc2c1=O`, for which the Potency entry is “inactive”.
As for `ClC=C(Cl)Cl`, the Potency entry is “inactive”.
To `O=NN1CCNCC1` belongs “inactive”; to `O=C(N[C@H](c1ccccc1)[C@@H]1CN2CCC1CC2)c1c(Cl)ccc(C(F)(F)F)c1Cl`, 78.8 µM (active); to `COc1nn(CSP(=S)(OC)OC)c(=O)s1`, “inactive”.
To `O=C(NCc1cccnc1)Nc1ccc([N+](=O)[O-])cc1` belongs “inactive”; to `CC(=O)c1cc2c(cc1C)C(C)(C)C(C)CC2(C)C` (stereo not given), 19.5 µM (active); to `C=CC(=O)OC(C)(C)C`, “inactive”.
Turning to `NS(=O)(=O)C(F)(F)C(F)(F)C(F)(F)C(F)(F)C(F)(F)C(F)(F)C(F)(F)C(F)(F)F`, the Potency result was “inactive”.
With `CCOP(=S)(OCC)SCSCC`, the Potency entry was “inactive”.
For `C=CC(C)=O`, the Potency result is “inactive”.
`Cn1cc[n+](C)c1` (tested in a mixture with another compound): the Potency entry is “inactive”.
For the compound `CCOS(C)(=O)=O`, the Potency entry is “inactive”.
The result for `CCOP(=O)(OCC)O/C(=C/Cl)c1ccc(Cl)cc1Cl` reads “inactive”; that for `CN1C(=O)C(O)N=C(c2ccccc2)c2cc(Cl)ccc21` (stereo not given), “inactive”.
The result for `CCOC(=O)CBr` reads “inactive”; that for `CO/C=C(/C(=O)OC)c1ccccc1COc1cccc(C(F)(F)F)n1`, 3.89 µM (active).
The result for `C(=NC1CCCCC1)=NC1CCCCC1` reads 19.6 µM (active) and 21.9 µM (active).
Consider `Cl/C=C\Cl`, for which the Potency result was “inactive”.
As for `BrCC(Br)C1CCC(Br)C(Br)C1` (stereo not given), the Potency result is “inactive”.
Regarding `COc1c(C(C)(C)C)cc([N+](=O)[O-])c(C)c1[N+](=O)[O-]`, the Potency entry was “inactive”.
As for `O=C1c2ccccc2C(=O)C1C(=O)C(c1ccccc1)c1ccccc1`, the Potency result was “inactive”.
Turning to `C/C=C/C=O`, the Potency result was “inactive”.
As for `C[C@H]1CNCCc2ccc(Cl)cc21`, the Potency result is “inactive”.
As for `CCCCOC(=O)c1ccccc1C(=O)OCc1ccccc1`, the Potency result is “inactive”.
On to `CC(C)(C)C(O)C(Oc1ccc(Cl)cc1)n1cncn1` (stereo not given), for which the Potency is 5.49 µM (active).
On to `CCOC(=O)[C@]1(c2ccccc2)Oc2ccccc2[C@@H]1N`, for which the Potency entry was “inactive”.
As for `CC(=O)NC1CCSC1=O` (stereo not given), the Potency result is “inactive”.
